# Measured values reported in the supplement of paper PMC6555819.
# System: RARb homodimer (NR concentration 270 nM)
# Assay: PBM binding z-score (relative to random genomic background probes); higher = stronger binding; sequences stand for … in GC…GCGATTGACAGCGTAGAATGAAGG
# Summary of the method: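 Binding buffer was PBS pH 7.4 with 2% milk, 0.02% Triton X-100, 1 mM DTT, 0.2 mg/mL BSA and 0.4 mg/ml salmon testes DNA. In it, ligand-free nuclear receptor dimers were incubated 1 h on custom Agilent 4×180K protein-binding microarrays carrying double-stranded probes. Antibodies against each partner (one per run) detected binding, and z-scores were calculated against random background probes after regression normalization of scanned fluorescence.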
row,Sequence,PBM binding z-score
1,ATATGTAGGTTTCATCCGGGTCATTCAGGCTATG,2.53
2,CCTACTGGGTCAAGGTCATTGATCAGTCAAAGCA,4.88
3,AGTCAAAGTTAACTAGGTAACGTAAGATTCAGCT,-0.331
4,CCTACTGGGCCATTTAGAGGTCATTGATCATATG,3.87
5,CCTTACGGCTCACTGACAGGTTATAGCATTTGGA,0.213
6,CCTAGCAGGCCAACCTGGGTCACTCAAGGCTTGA,2.56
7,GCATATAGGTAATACAATGTGAAAGTCCGATTGT,-0.3
8,ATCTAAAGGTCGAGGTGAGTATAGAGAAAGGGAA,3.3
9,ATCTCTAGGTAAAGATAATTCAGTGAATGCAAAT,-0.268
10,ATCGAAAGGTCGACGAGGTGAGCATACACCGTTT,2.94
11,ATCCCTAGGTAAAAGTTCAGTGAATCCCGAGGAT,2.41
12,CGTCCAAGGTCAGCAGGTCAGTGAAAGCGACGTG,5.12
13,CCTGCTGGGCCATCAGGTCATTGATATCAACGTT,2.51
14,GCAGATAGGTAATACAAGGTGAAAGTCCGATTGT,0.807
15,TCTCGGAGGACACGAAAGGTCAGGGCTCGACATC,4.94
16,CGAACTTGGTCATCCAGGACAGTGAATACATTGA,0.498
17,TCATATAGGTCAAGGTGAAAGTCGAACGATATGA,3.84
18,TCATATAGGTAAACAGGTGAAAATCCGTAAGTTA,0.649
19,ACAAGTTGGTCAGCTGAGGTCACACACAATTCGG,4.58
20,CCTACTGGGCCATCAGGACATTGATATCAACGTT,0.152

row,Sequence,PBM binding z-score
1,TCTATTAGTTGAGTAGGGCAACCGAAACAGCGGA,0.153
2,CGAACGAGGGCATGAGATGATAGCAAATGCCGAT,0.674
3,TCTTGTACATCAAAGGTTAAGAAAGCCGAAGCCT,1.84
4,AGTAGCAGGCCAAGTTTGGGTCACTCAAACAAAG,2.22
5,GCAGTCAGGTGAAACGCAGGTAACTCAGGGTGGC,0.205
6,ATATGTAGGTTATCGGGTCAATCAGTTTGCGCAT,3.02
7,CAAACTAGGTCAAGAGGTCAACGTCCGCTTCCCG,5.63
8,GCGACTGCGGCAAAGCAGGTTACCATAAGGTTGG,0.0926
9,TCTAGCAGGCCAGAGGGTCACTTAAGAGGTACGG,2.71
10,CCTACTGGGCCACGAAATGTCATTGATTCAGTGA,0.607
11,TCGAGTAGGTTACCAATGGGTCATTCAGCTTTCT,2.41
12,GGAACGTGGGCAAGTTGATAGCAGAGTTTGATGG,-0.282
13,ATCTCTAGGTAAAGTTAAGTGAAAGATCGATAGA,-0.142
14,CCTACTGAGCCAAGGTCATTGATCAGTCAAAGCA,3.43
15,CATGCTAGGTCATGGTCAGCTAATCTACAGTATG,3.06
16,GCAGACAGGTGAAACGCAGGTTACTCAGGGTGGC,0.785
17,CAAACTAGATCAAGAGGTCAAAGTCCGCTTCCCG,4.71
18,TCTCGGAGGACACGAAAGGACAGAGCTCGACATC,1.82
19,ATATGTAGGTTAGCTGGGGTCATTCAAACTAGGC,4.02
20,GGAACGAGGGCATTCGTGTTGATAGCATGGCGAT,0.43
